The source of these data is the supplement of paper PMC8253809.

One experiment relates to DIPGX7 (H3.3 K27M diffuse intrinsic pontine glioma line). Kind of experiment: growth inhibition (% activity, log2 RLU normalised to DMSO / staurosporine); higher = more growth inhibition. The note with it: 33 µM. In outline:
(§1)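 pHGG cell lines and H9-derived neural stem cells were grown on Geltrex-coated 384-well plates. Approved drugs were added by pin tool at a single final concentration of about 33 μM, in triplicate, for 7 days at 37 °C, 5% CO2. CellTiter-Glo luminescence was log2-transformed and normalised per plate to % activity between solvent and positive control wells. The growth-inhibition value is the median over replicates.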
For `C[C@]12C=CC(=O)C=C1CC[C@H]1[C@@H]3C[C@@H](O)[C@](O)(C(=O)CO)[C@@]3(C)C[C@H](O)[C@@]12F`, the growth inhibition was -1.73%.
`NCCC(O)(P(=O)(O)O)P(=O)(O)O`: the growth inhibition amounted to 2.33%.
Regarding `CCC[C@@H]1C[C@@H](C(=O)N[C@@H]([C@H]2O[C@H](SC)[C@H](OP(=O)(O)O)[C@@H](O)[C@H]2O)[C@H](C)Cl)N(C)C1`, the growth inhibition was -1.72%.
Consider `CC(C)[C@H](N)C(=O)OCC(CO)OCn1cnc2c(=O)[nH]c(N)nc21` (stereo not given in full), for which the growth inhibition is -0.125%.
For the molecule `Nc1ccc(S(=O)(=O)Nc2ccccn2)cc1`, the growth inhibition was -0.925%.
On to `CCCCCCCCCCCCCCCCO`, for which the growth inhibition is 1.65%.
With `CC(CN(C)C)CN1c2ccccc2CCc2ccccc21` (stereo not given), the growth inhibition was -0.333%.
With `NCCCC[C@H](N[C@@H](CCc1ccccc1)C(=O)O)C(=O)N1CCC[C@H]1C(=O)O`, the growth inhibition is -0.813%.
On to `CC(N)C12CC3CC(CC(C3)C1)C2` (stereo not given), for which the growth inhibition was found to be 0.357%.
The same measure, in the same setting: the same measure for `CCCCCN(C)CCC(O)(P(=O)(O)O)P(=O)(O)O`: -1.48%; for `CSc1ccc2c(c1)N(CCC1CCCCN1C)c1ccccc1S2` (stereo not given): -0.0552%.
On to `CN/C(=N\CCSCc1nc[nH]c1C)NC#N`, for which the growth inhibition came out at 1.01%.
For `CN[C@@H]1[C@H](O[C@H]2[C@H](O[C@H]3[C@H](O)[C@@H](O)[C@H](N=C(N)N)[C@@H](O)[C@@H]3N=C(N)N)O[C@@H](C)[C@]2(O)C=O)O[C@@H](CO)[C@H](O)[C@H]1O`, the growth inhibition is 0.411%.
On to `COc1cc2c(cc1O)CC[C@@H]1[C@@H]2CC[C@]2(C)[C@@H](O)CC[C@@H]12`, for which the growth inhibition amounted to 9.77%.
As for `CC(C)C[C@H](NC(=O)[C@H](O)[C@H](N)Cc1ccccc1)C(=O)O`, the growth inhibition came to 0.163%.
Consider `CC=CC1=C(C(=O)O)N2C(=O)[C@@H](NC(=O)[C@H](N)c3ccc(O)cc3)[C@H]2SC1`, for which the growth inhibition was -0.595%.
As for `Cc1cc2c(s1)Nc1ccccc1N=C2N1CCN(C)CC1`, the growth inhibition is 1.48%.
Take `OC(Cn1cncn1)(Cn1cncn1)c1ccc(F)cc1F`: the growth inhibition worked out at 1.06%.
Take `CC(C)C[C@H](NC(=O)[C@H](Cc1ccccc1)NC(=O)c1cnccn1)B(O)O`: the growth inhibition came out at 60%.
`Clc1ccccc1CN1CCc2sccc2C1`: the growth inhibition stood at 2.39%.
Take `CNC(CC(C)C)C(=O)NC1C(=O)NC(CC(N)=O)C(=O)NC2C(=O)NC3C(=O)NC(C(=O)NC(C(=O)O)c4cc(O)cc(O)c4-c4cc3ccc4O)C(O)c3ccc(c(Cl)c3)Oc3cc2cc(c3OC2OC(CO)C(O)C(O)C2OC2CC(C)(N)C(O)C(C)O2)Oc2ccc(cc2Cl)C1O` (stereo not given): the growth inhibition is -1.76%.
On the same count and under the same terms, the same measure for `Nc1ccc(S(=O)(=O)Nc2ncccn2)cc1`: 0.776%.
As for `COC1=C(OC)C(=O)C(CCCCCCCCCCO)=C(C)C1=O`, the growth inhibition came out at 2.61%.
On the same count and under the same terms, the same measure for `C=C[C@H]1CN2CC[C@H]1C[C@H]2[C@H](O)c1ccnc2ccc(OC)cc12`: 2.14%; for `COC(=O)C1=C(C#N)NC(C)=C(C(=O)OC(C)C)C1c1cccc([N+](=O)[O-])c1` (stereo not given): -0.445%; for `CS(=O)(=O)c1ccc(C(=O)Nc2ccc(Cl)c(-c3ccccn3)c2)c(Cl)c1`: 3.42%.
As to `N=C(N=C(N)N)N1CCOCC1`, the growth inhibition came out at 0.853%.
With `CCOC(=O)c1c(CSc2ccccc2)n(C)c2cc(Br)c(O)c(CN(C)C)c12`, the growth inhibition amounted to 3.04%.
For the molecule `CCC[C@H](N[C@@H](C)C(=O)N1[C@H](C(=O)O)C[C@@H]2CCCC[C@@H]21)C(=O)OCC`, the growth inhibition was determined as 2.49%.
For `CC(=O)OCC(=O)[C@@]12N=C(C)O[C@@H]1C[C@H]1[C@@H]3CCC4=CC(=O)C=C[C@]4(C)[C@H]3[C@@H](O)C[C@@]12C`, the growth inhibition is 0.297%.
The same measure, in the same setting: next, `CCCNC(C)C(=O)Nc1c(C)csc1C(=O)OC` (stereo not given): 1.5%; `Clc1ccc(C(Cn2ccnc2)OCc2csc3c(Cl)cccc23)c(Cl)c1` (stereo not given): 1.45%; `COc1ccccc1OCCNCC(O)COc1cccc2[nH]c3ccccc3c12` (stereo not given): 3.4%.
For `O=C1O[C@H]([C@@H](O)CO)C([O-])=C1O.[Na+]`, the growth inhibition is -0.532%.
On to `CC(C)NCC(O)c1ccc(NS(C)(=O)=O)cc1` (stereo not given), for which the growth inhibition amounted to 1.46%.
With `Cn1nnc2c(C(N)=O)ncn2c1=O`, the growth inhibition is -1.33%.
Take `O=C(Nc1cccc2c(=O)cc(-c3nnn[nH]3)oc12)c1ccc(OCCCCc2ccccc2)cc1`: the growth inhibition amounted to 2.31%.
For the molecule `CN1CCC(=C2c3ccccc3CCc3sccc32)CC1`, the growth inhibition turned out to be 1.97%.
For the molecule `Clc1ccc(CCC(Cn2ccnc2)Sc2c(Cl)cccc2Cl)cc1` (stereo not given), the growth inhibition came out at 3.57%.
With `COC(=O)[C@@H]1CC2=CC(=O)CC[C@]2(C)[C@@]23O[C@@H]2C[C@@]2(C)[C@@H](CC[C@@]24CCC(=O)O4)[C@H]13`, the growth inhibition is -0.276%.

Another experiment deals with DIPGX9 (diffuse intrinsic pontine glioma line). Described as above. The note with it: 33 µM. An outline of the steps:
as §1
Regarding `C[C@]12C=CC(=O)C=C1CC[C@H]1[C@@H]3C[C@@H](O)[C@](O)(C(=O)CO)[C@@]3(C)C[C@H](O)[C@@]12F`, the growth inhibition was determined as 3.73%.
On to `NCCC(O)(P(=O)(O)O)P(=O)(O)O`, for which the growth inhibition was found to be 0.0373%.
Consider `CCC[C@@H]1C[C@@H](C(=O)N[C@@H]([C@H]2O[C@H](SC)[C@H](OP(=O)(O)O)[C@@H](O)[C@H]2O)[C@H](C)Cl)N(C)C1`, for which the growth inhibition is -1.01%.
In the case of `CC(C)[C@H](N)C(=O)OCC(CO)OCn1cnc2c(=O)[nH]c(N)nc21` (stereo not given in full), the growth inhibition turned out to be 0.141%.
For the molecule `Nc1ccc(S(=O)(=O)Nc2ccccn2)cc1`, the growth inhibition is -0.171%.
Take `CCCCCCCCCCCCCCCCO`: the growth inhibition is 1.02%.
As for `CC(CN(C)C)CN1c2ccccc2CCc2ccccc21` (stereo not given), the growth inhibition was -0.216%.
Take `NCCCC[C@H](N[C@@H](CCc1ccccc1)C(=O)O)C(=O)N1CCC[C@H]1C(=O)O`: the growth inhibition was -0.846%.
As for `CC(N)C12CC3CC(CC(C3)C1)C2` (stereo not given), the growth inhibition amounted to 0.266%.
On the same count and under the same terms, the same measure for `CCCCCN(C)CCC(O)(P(=O)(O)O)P(=O)(O)O`: -0.821%; for `CSc1ccc2c(c1)N(CCC1CCCCN1C)c1ccccc1S2` (stereo not given): -0.344%; for `CN/C(=N\CCSCc1nc[nH]c1C)NC#N`: 0.766%.
With `CN[C@@H]1[C@H](O[C@H]2[C@H](O[C@H]3[C@H](O)[C@@H](O)[C@H](N=C(N)N)[C@@H](O)[C@@H]3N=C(N)N)O[C@@H](C)[C@]2(O)C=O)O[C@@H](CO)[C@H](O)[C@H]1O`, the growth inhibition was -1.2%.
Still for that read-out and setting: next, `COc1cc2c(cc1O)CC[C@@H]1[C@@H]2CC[C@]2(C)[C@@H](O)CC[C@@H]12`: 16.5%.
The same measure, in the same setting: next, `CC(C)C[C@H](NC(=O)[C@H](O)[C@H](N)Cc1ccccc1)C(=O)O`: -1%; `CC=CC1=C(C(=O)O)N2C(=O)[C@@H](NC(=O)[C@H](N)c3ccc(O)cc3)[C@H]2SC1`: 0.543%.
On to `Cc1cc2c(s1)Nc1ccccc1N=C2N1CCN(C)CC1`, for which the growth inhibition was 2.04%.
Same read-out and setting: the same measure for `OC(Cn1cncn1)(Cn1cncn1)c1ccc(F)cc1F`: 1.31%; for `CC(C)C[C@H](NC(=O)[C@H](Cc1ccccc1)NC(=O)c1cnccn1)B(O)O`: 59.1%.
For the molecule `Clc1ccccc1CN1CCc2sccc2C1`, the growth inhibition came to 2.4%.
Turning to `CNC(CC(C)C)C(=O)NC1C(=O)NC(CC(N)=O)C(=O)NC2C(=O)NC3C(=O)NC(C(=O)NC(C(=O)O)c4cc(O)cc(O)c4-c4cc3ccc4O)C(O)c3ccc(c(Cl)c3)Oc3cc2cc(c3OC2OC(CO)C(O)C(O)C2OC2CC(C)(N)C(O)C(C)O2)Oc2ccc(cc2Cl)C1O` (stereo not given), the growth inhibition is -1.16%.
Take `Nc1ccc(S(=O)(=O)Nc2ncccn2)cc1`: the growth inhibition was -0.452%.
As for `COC1=C(OC)C(=O)C(CCCCCCCCCCO)=C(C)C1=O`, the growth inhibition stood at 2.12%.
`C=C[C@H]1CN2CC[C@H]1C[C@H]2[C@H](O)c1ccnc2ccc(OC)cc12`: the growth inhibition worked out at 2.35%.
On the same count and under the same terms, the same measure for `COC(=O)C1=C(C#N)NC(C)=C(C(=O)OC(C)C)C1c1cccc([N+](=O)[O-])c1` (stereo not given): -1.03%; for `CS(=O)(=O)c1ccc(C(=O)Nc2ccc(Cl)c(-c3ccccn3)c2)c(Cl)c1`: 7.16%; for `N=C(N=C(N)N)N1CCOCC1`: 1.87%.
For `CCOC(=O)c1c(CSc2ccccc2)n(C)c2cc(Br)c(O)c(CN(C)C)c12`, the growth inhibition was determined as 0.402%.
Consider `CCC[C@H](N[C@@H](C)C(=O)N1[C@H](C(=O)O)C[C@@H]2CCCC[C@@H]21)C(=O)OCC`, for which the growth inhibition was 2.02%.
Regarding `CC(=O)OCC(=O)[C@@]12N=C(C)O[C@@H]1C[C@H]1[C@@H]3CCC4=CC(=O)C=C[C@]4(C)[C@H]3[C@@H](O)C[C@@]12C`, the growth inhibition was 4.71%.
In the case of `CCCNC(C)C(=O)Nc1c(C)csc1C(=O)OC` (stereo not given), the growth inhibition is -0.444%.
Still for that read-out and setting: next, `Clc1ccc(C(Cn2ccnc2)OCc2csc3c(Cl)cccc23)c(Cl)c1` (stereo not given): 1.99%; `COc1ccccc1OCCNCC(O)COc1cccc2[nH]c3ccccc3c12` (stereo not given): 3.73%.
For the molecule `O=C1O[C@H]([C@@H](O)CO)C([O-])=C1O.[Na+]`, the growth inhibition was -4%.
In the case of `CC(C)NCC(O)c1ccc(NS(C)(=O)=O)cc1` (stereo not given), the growth inhibition amounted to 0.414%.
For the molecule `Cn1nnc2c(C(N)=O)ncn2c1=O`, the growth inhibition was -1.07%.
`O=C(Nc1cccc2c(=O)cc(-c3nnn[nH]3)oc12)c1ccc(OCCCCc2ccccc2)cc1`: the growth inhibition is 0.614%.
`CN1CCC(=C2c3ccccc3CCc3sccc32)CC1`: the growth inhibition was 2.15%.
With `Clc1ccc(CCC(Cn2ccnc2)Sc2c(Cl)cccc2Cl)cc1` (stereo not given), the growth inhibition came out at 4.57%.
As to `COC(=O)[C@@H]1CC2=CC(=O)CC[C@]2(C)[C@@]23O[C@@H]2C[C@@]2(C)[C@@H](CC[C@@]24CCC(=O)O4)[C@H]13`, the growth inhibition is 0.756%.
